Hits are enriched below; roughly 9.2% of the tested compounds scored in any of these assays.
SMN2 splice up: SMN2 splice variant enhancement; HEK293 SMN2-luciferase splicing reporter, luminescence, 30-36 h; Potency, µM (titrated, usually from 46.1 µM), for inactives: at the top dose activity change, positive = activation, actives largely listed as activators; 210,000 tested, 2.8% active; also: % of control where 0% means no effect; nearly all actives have a fitted effect of over 55% in size
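qHTS luciferase splicing reporter: luminescence rises when SMN2 exon 7 is included in transfected HEK293 cells. Compound exposure lasted 30-36 h at 37C, with 4.5 mM final sodium butyrate as control, followed by a ONE-Glo read.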
FLuc counter: counter-screen for miR-21 project: firefly luciferase inhibitors or activators | P08659 | purified FLuc, Km substrates, luminescence inhibition | Potency, µM (titrated, usually from 57.5 µM), for inactives: at the top dose activity change, negative = inhibition, hits mostly inhibitors | 360,000 tested, 6.9% active;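 also: plate controls were vehicle for no effect and reference inhibitor for full effect; nearly all actives have a fitted effect of over 55% in size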
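Purified P. pyralis luciferase (10nM final) with 10uM D-luciferin and 10uM ATP (Km levels) in 50mM Tris acetate pH 7.5, 10mM Mg acetate, 0.01% Tween-20, 0.05% BSA; qHTS 6-point titration, ~60 µM downward; luminescence read.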
ELG1 genotoxic: inducers of genotoxicity in HEK293T ELG1-luciferase cells | Potency, µM (titrated, usually from 46 µM), inactives show at the highest dose activity change, positive = activation, most hits filed as activators | 330,000 tested, 1.3% active | HEK293T ELG1-luciferase reporter, luminescence, 16 h; also: % of control where 0% means no effect; nearly all actives have a fitted effect of over 60% in size
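Genotoxic stress is detected as increased luminescence from luciferase-tagged ELG1 in HEK293T cells, measured with ONE-Glo after a 16 hr treatment at 37 °C.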
ELG1 repair inh: blocks ELG1-dependent DNA repair in HEK293T cells. HEK293T ELG1-luciferase reporter, luminescence, 16 h; DNA damage induced by 5-fluorouridine. Potency, µM (highest dose often 46.1 µM), without a hit: at the top dose activity change, negative = inhibition, most hits filed as inhibitors. 330,000 tested, 2.3% active; also: % is scaled to controls: 0 for no effect and ±100 for the full control effect; nearly all actives have a fitted effect of over 55% in size
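Step one: seed 2,000 cells per well. Step two: pin-transfer compound or DMSO alongside 5-fluorouridine. Step three: incubate 16 hr, 37 °C, 5% CO2. Step four: add ONE-Glo, wait 30 min, read luminescence.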
NPC1 promoter act: activates the NPC1 promoter. 320,000 tested, 2.4% active. Potency, µM (titrated, usually from 9.22 µM), without a hit: at the top dose activation, actives largely listed as activators. Huh7 NPC1 promoter luciferase reporter, 24 h; also: % of control where 0% means no effect; nearly all actives have a fitted effect of over 60% in size
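Cells: Huh7 expressing luciferase under the NPC1 promoter, 1500/well. Seeded 2 h, compound added, incubated 24 h at 37 °C. Luciferase reagent, 10 min ambient, then luminescence.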
Rab9 prom act: activates the Rab9 promoter; Potency, µM (titrated, usually from 9.22 µM), for inactives: top-dose activation, negative = inhibition, hits mostly activators; Huh7 Rab9 promoter-luciferase reporter, luminescence, 24 h; 320,000 tested, 2.8% active; also: % of control where 0% means no effect; nearly all actives have a fitted effect of over 60% in size
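Huh7 reporter line, Rab9 promoter upstream of luciferase. Compound exposure 24 h at 37 °C in reduced-serum medium with 10% FBS. Read-out: luminescence.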
ELG1 FLuc counter: luciferase inhibition in cell-free luciferin readout for ELG1 hits | cell-free firefly luciferase luminescence counter-screen, ViewLux | 350 tested, 3% active | AID 624247 | Potency, µM (doses to about 46.1 µM), without a hit: at the top dose activity change, negative = inhibition, most hits filed as inhibitors | shares compounds with ELG1 repair inh; also: % is scaled to controls: 0 for no effect and ±100 for the full control effect
ELG1 Luc conf: inhibits ELG1-dependent DNA repair in HEK293T cells, confirmed; 670 tested, 68% active; AID 624248; Potency, µM (series often up to 46.1 µM), for the others: top-dose activity change, negative = inhibition, usual class: inhibitors; shares compounds with ELG1 repair inh; HEK293T ELG1-luciferase levels, luminescence; cells co-treated with 5-fluorouridine; also: % is scaled to controls: 0 for no effect and ±100 for the full control effect; nearly all actives have a fitted effect of over 55% in size
Target sequence (Q96QE3 whole entry, looked up): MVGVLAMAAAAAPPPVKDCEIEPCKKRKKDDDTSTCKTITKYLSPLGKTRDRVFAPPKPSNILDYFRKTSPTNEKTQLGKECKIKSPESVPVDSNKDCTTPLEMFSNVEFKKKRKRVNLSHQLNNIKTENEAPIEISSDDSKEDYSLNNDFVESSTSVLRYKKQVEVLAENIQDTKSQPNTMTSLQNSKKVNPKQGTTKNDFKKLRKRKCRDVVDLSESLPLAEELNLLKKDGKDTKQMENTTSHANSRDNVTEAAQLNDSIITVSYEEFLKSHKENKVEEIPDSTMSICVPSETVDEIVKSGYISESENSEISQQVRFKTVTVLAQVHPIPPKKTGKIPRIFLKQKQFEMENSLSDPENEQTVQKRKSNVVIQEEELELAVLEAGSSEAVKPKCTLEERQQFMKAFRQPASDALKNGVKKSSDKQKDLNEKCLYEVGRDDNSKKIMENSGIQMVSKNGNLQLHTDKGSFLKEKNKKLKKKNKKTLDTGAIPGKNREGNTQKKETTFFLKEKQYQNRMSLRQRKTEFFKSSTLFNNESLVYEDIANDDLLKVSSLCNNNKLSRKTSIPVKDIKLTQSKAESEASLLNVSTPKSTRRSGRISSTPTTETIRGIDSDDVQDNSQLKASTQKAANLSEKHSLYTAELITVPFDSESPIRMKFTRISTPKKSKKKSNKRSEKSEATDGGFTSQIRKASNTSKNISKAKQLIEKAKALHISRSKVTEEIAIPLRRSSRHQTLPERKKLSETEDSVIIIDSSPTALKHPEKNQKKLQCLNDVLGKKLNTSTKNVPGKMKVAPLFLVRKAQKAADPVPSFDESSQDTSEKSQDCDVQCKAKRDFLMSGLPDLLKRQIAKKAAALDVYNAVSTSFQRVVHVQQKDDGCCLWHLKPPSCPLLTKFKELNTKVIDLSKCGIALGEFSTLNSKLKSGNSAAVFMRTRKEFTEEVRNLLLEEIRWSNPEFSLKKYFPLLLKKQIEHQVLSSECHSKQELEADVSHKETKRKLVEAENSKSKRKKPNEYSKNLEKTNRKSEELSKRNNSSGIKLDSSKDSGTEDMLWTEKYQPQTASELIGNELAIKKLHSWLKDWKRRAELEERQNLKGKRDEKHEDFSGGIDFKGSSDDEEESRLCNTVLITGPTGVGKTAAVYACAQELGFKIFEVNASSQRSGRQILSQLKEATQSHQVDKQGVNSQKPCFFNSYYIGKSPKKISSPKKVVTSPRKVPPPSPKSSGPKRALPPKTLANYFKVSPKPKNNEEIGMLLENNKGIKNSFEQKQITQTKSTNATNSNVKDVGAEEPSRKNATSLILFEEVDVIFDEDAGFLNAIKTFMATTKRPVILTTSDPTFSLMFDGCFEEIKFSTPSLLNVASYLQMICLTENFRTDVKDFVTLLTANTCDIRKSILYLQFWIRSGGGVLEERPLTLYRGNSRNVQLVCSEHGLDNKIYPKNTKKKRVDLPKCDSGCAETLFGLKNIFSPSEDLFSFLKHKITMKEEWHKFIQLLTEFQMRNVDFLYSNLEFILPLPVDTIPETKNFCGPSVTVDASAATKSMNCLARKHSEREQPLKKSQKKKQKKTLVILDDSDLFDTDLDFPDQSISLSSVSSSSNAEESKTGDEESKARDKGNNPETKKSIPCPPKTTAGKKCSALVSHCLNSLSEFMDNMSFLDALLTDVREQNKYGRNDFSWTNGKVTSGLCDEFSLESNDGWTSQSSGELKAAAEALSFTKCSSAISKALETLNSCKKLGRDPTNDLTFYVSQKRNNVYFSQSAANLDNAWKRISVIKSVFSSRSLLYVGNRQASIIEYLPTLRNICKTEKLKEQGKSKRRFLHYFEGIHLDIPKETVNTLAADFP
ELG1 MMS Luc: confirmation of human ELG1 repair inhibitors, MMS stimulated; 670 tested, 53% active; HEK293T luciferase-tagged ELG1 level, MMS stimulated; Potency, µM (series often up to 46.1 µM), for inactives: at the highest dose activity change, negative = inhibition, hits mostly inhibitors; shares compounds with ELG1 repair inh; also: % is scaled to controls: 0 for no effect and ±100 for the full control effect; nearly all actives have a fitted effect of over 60% in size
ELG1 5FU viab: confirmation of ELG1 repair inhibitors: viability with 5FU; shares compounds with ELG1 repair inh; cell viability with 5-FU, ELG1-dependent repair; Potency, µM (titrated, usually from 46.1 µM), for inactives: at the highest dose activity change, negative = viability loss, most hits filed as cytotoxic; 670 tested, under 10 active;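 also: ELG1-luc HEK293T cells cotreated with 5-fluorouridine at 10 µM final; viability measured 16 h after compound addition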
ELG1 MMS cell: confirmation of ELG1 repair inhibitors: viability with MMS. shares compounds with ELG1 repair inh. Cell viability with MMS, ELG1-dependent DNA repair. Potency, µM (top dose mostly 46.1 µM), for inactives: at the top dose activity change, negative = viability loss, actives largely listed as cytotoxic. 670 tested, 33% active. AID 624251;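 also: ELG1-luc HEK293T cells co-treated with 10 µM MMS; viability read 16 h after compound addition; % is scaled to controls: 0 for no effect and ±100 for the full control effect; nearly all actives have a fitted effect of over 60% in size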
ELG1 unstim viab: unstimulated viability counter-screen for ELG1 repair hits | 900 tested, 8% active | Potency, µM (series often up to 45.9 µM), for the others: at the top dose activity change, negative = loss of viability, hits mostly cytotoxic | AID 624252 | cell viability counter-screen, unstimulated, luminescence | shares compounds with ELG1 repair inh;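 also: compound exposure lasted 16 hours before reading; % is scaled to controls: 0 for no effect and ±100 for the full control effect; nearly all actives have a fitted effect of over 55% in size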
FLuc enzyme: inhibits purified firefly luciferase, counter-screen for ELG1 hits | shares compounds with ELG1 repair inh | purified firefly luciferase, luminescence counter-screen | Potency, µM (highest dose often 57.5 µM), for the others: at the top dose activity, negative = inhibition, most hits filed as inhibitors | 350 tested, 10% active | AID 624253; also: % is scaled to controls: 0 for no effect and ±100 for the full control effect
An asterisk follows results filed as active; u = inconclusive; x = not tested or not shown. Calls follow the shape of the dose curve; as a rule, active = well fitted curve in the direction sought with a large enough effect; inconclusive = small, poorly fitted or top-dose-only effect, or another doubt; inactive = no such curve, though single readings can be large; an effect the other way counts as inactive or inconclusive. Potency is read from the fitted curve at half-maximal effect.

SMILES | SMN2 splice up | FLuc counter | ELG1 genotoxic | ELG1 repair inh | NPC1 promoter act | Rab9 prom act | ELG1 Luc conf | ELG1 MMS Luc | ELG1 5FU viab | ELG1 MMS cell | ELG1 unstim viab | others
O=c1c2ccccc2nc(COc2ccccc2)n1/N=C/c1c[nH]c2ccccc12 | 0% | -4% | 0% | 2.3µM* | -1% | 1% | 6.3µM* | -18% | u | 4% | u
Cc1ccc2c(Cl)c(C(=O)Nc3cccnc3)sc2c1 | u | 1.9µM* | 0% | 8.2µM* | 2.8µM* | 4µM* | x | x | x | x | x
COc1ccc(NC(=O)CNC(=O)c2nn(-c3ccc(OC)c(Cl)c3)c(=O)c3ccccc23)c(OC)c1 | x | 2% | -8% | 5.8µM* | 0% | 10% | 3.5µM* | -2% | 10% | -1% | u | ELG1 FLuc counter=-3%;FLuc enzyme=-13%
O=C(N/N=C/c1cc(Br)ccc1OC(=O)c1ccc(Br)cc1)c1ccncc1 | x | -12% | -5% | 4.1µM* | -34% | -31% | u | 16µM* | -2% | u | -5%
CC1CC(C)CN(S(=O)(=O)c2ccc3c(c2)CCN3C(=O)C2CC2)C1 (centres undefined) | x | 0% | -7% | -24% | 0% | -2% | x | x | x | x | x
COc1ccc(-c2oc(=O)c3cc(OC)c(OC)cc3c2C#CCCCO)cc1 | x | x | 10% | u | x | x | x | x | x | x | x
O=S1(=O)[C@H]2C[C@H](CO)O[C@@]2(CO)CN1Cc1ccc(-c2cccc(Cl)c2)cc1 | x | x | 3% | 2.3µM* | x | x | 2.5µM* | -6% | u | u | u
COc1ccc(/C=C/c2ccc3ccccc3n2)cc1OC | x | x | x | x | x | x | x | x | x | x | u | ELG1 FLuc counter=36%;FLuc enzyme=u
NC(=O)c1ccc(SCC(=O)OCC(=O)NC2CCCCCCC2)c([N+](=O)[O-])c1 | x | 1% | 3% | 0% | -2% | -1% | x | x | x | x | x
NC(=O)c1sc2nc3c(c(-c4cccs4)c2c1N)CCCCC3 | -23% | -6% | -12% | 0.82µM* | 23% | 13% | 1.1µM* | 4.5µM* | 2% | -2% | u | ELG1 FLuc counter=u;FLuc enzyme=-1%
CN1CCN(c2ncnc3scc(-c4ccccc4Cl)c23)CC1 | x | 2% | -17% | 4.1µM* | 0% | -1% | 7.1µM* | 16µM* | -10% | -2% | u
COc1cc(C(=O)O/N=C(\N)c2ccc([N+](=O)[O-])cc2)cc(OC)c1OC | 6% | 5% | 7% | u | -4% | -2% | x | x | x | x | x
COc1ccc(NC(=O)/C(C#N)=C/c2cc(C)n(-c3ccc(N4CCOCC4)c([N+](=O)[O-])c3)c2C)cc1 | -66% | 1% | -8% | 2.9µM* | -18% | -25% | 4.4µM* | 4µM* | -1% | u | u
N#Cc1ccccc1S(=O)(=O)N1CCN(S(=O)(=O)c2ccc(Br)c(C(=O)O)c2)CC1 | x | 2% | 2% | 15% | 0% | -1% | x | x | x | x | x
CCOC(=O)c1ccc(NC(=O)C(Cc2ccccc2)N2Cc3ccccc3C2=O)cc1 (centres undefined) | x | -9% | x | x | x | x | x | x | x | x | x
O=C(CSc1ccccc1)N1CCc2c([nH]c3ccccc23)C1c1ccc(Cl)cc1 (centres undefined) | x | 0% | x | x | x | x | x | x | x | x | x
COc1ccc2ccccc2c1/C=N/NC(=S)Nc1cc(S(=O)(=O)N2CCOCC2)ccc1N1CCOCC1 | -7% | -13% | 1% | 1.6µM* | -1% | -12% | u | 11% | u | u | 13%

Screening results as filed in PubChem.
